The values that follow come from PubChem BioAssay AID449768 (Vanderbilt High Throughput Screening Facility, 2010).

About 1,400 (1.3%) of roughly 110,000 compounds were called active.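 Rule for the calls: active = Z score or B-score, a plate-position-corrected score, falls beyond the plate's 99.7% confidence bounds, in either direction; inactive = both scores lie inside the 99.7% bounds.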 The full list was thinned out, with actives kept by preference.

The target of this assay is Sodium-dependent dopamine transporter (Homo sapiens) (UniProt Q01959). Kind of assay: modulators of human DAT uptake with cocaine – cell-based, LLC-PK1 hDAT, [14C]-dopamine uptake, MLSMR, cocaine antagonist project, primary screen (AID 449768).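 Note: scored against the spread of the other compound wells on the same plate.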 The note with it: LLC-PK1 hDAT cells, [14C]-dopamine uptake with cocaine IC80; at 10 µM; actives deviate in either direction.
Sodium-dependent dopamine transporter (Homo sapiens), sequence (Q01959 whole entry, looked up): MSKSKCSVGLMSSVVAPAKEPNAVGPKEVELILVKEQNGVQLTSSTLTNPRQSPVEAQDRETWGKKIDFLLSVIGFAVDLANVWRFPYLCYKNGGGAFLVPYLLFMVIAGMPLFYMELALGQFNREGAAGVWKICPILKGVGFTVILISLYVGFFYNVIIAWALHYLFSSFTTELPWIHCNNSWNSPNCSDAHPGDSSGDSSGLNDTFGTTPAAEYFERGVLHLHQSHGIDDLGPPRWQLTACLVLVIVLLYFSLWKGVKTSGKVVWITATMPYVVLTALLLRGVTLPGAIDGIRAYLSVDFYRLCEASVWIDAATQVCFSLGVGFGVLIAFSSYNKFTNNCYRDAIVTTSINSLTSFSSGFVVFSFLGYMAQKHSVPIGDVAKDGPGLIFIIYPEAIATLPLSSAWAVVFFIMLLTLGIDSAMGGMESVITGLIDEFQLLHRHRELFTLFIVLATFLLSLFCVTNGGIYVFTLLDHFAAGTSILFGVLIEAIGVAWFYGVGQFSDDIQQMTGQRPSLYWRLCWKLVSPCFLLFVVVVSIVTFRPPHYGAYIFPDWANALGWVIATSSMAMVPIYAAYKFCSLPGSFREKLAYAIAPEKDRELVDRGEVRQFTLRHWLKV
As to `COC(C/C=C/C(=O)[C@@H](C)OCc1ccccc1)OC`, the B-score is 0.0548 (inactive).
With `CC(=O)c1sc(NC(=O)c2cccc3ccccc23)nc1C`, the B-score is 1.43 (inactive).
The result for `CC1=C(C(=O)OCc2ccccc2)C(c2ccc(C(F)(F)F)cc2)NC(=O)N1CCCCCC(=O)O` (stereo unspecified) reads 0.765 (inactive); that for `COc1ccc(NC(=O)c2ccc(OC)cc2)cc1`, -1.02 (inactive); that for `CCO[C@@H]1OC(C(=O)NC2CC2)=C[C@H](C)[C@H]1CCCO`, 0.173 (inactive).
The result for `Cc1ccc(CNC(=O)c2ccc3c(c2)S(=O)(=O)c2ccccc2C3=O)cc1` reads 0.00832 (inactive); that for `COC(C[C@@H](O)C[C@H](O)[C@H](C)OCc1ccccc1)OC`, 0.0993 (inactive); that for `COC(=O)CCCC1=CC2=CC(=O)C(C)(OC(=O)c3cccs3)C(=O)C2=CN1CC1CC1` (stereo unspecified), -0.726 (inactive).
Then `C#CCNC(=O)[C@H](Cc1ccc(C(=O)c2ccccc2)cc1)NC(=O)OC(C)(C)C`, with -0.105 (inactive).
`N/C(=N\OC(=O)Nc1ccc(Cl)c(Cl)c1)c1ncc(C(F)(F)F)cc1Cl`: the B-score was 0.438 (inactive).
Then `CC(=O)Nc1sc2c(c1C(c1cccc(F)c1)N1CCN(CCO)CC1)CCCC2` (stereo unspecified), with 0.298 (inactive); and `COc1cccc(N2C(=O)C3CCCN3C2c2ccc(F)cc2)c1` (stereo unspecified), with -0.103 (inactive); and `CCOC(=O)c1sc(NC(=O)c2ccncc2)nc1C`, with 0.297 (inactive).
The result for `Cc1nc(SCC(=O)N2CCc3ccccc3C2)c2c(C)c(C)sc2n1` reads 2.48 (inactive).
Then `CCOC(=O)c1cc(-c2nnc(-c3cc(OC)c(OC)c(OC)c3)o2)c(C)nc1C`, with 1.41 (active); and `CCOC(=O)c1c(C2CC2)csc1NC(=O)CSCc1c(C)noc1C`, with 0.395 (inactive); and `COCCN1C(=O)N[C@@H](c2ccccc2)C(C(=O)OC)=C1C`, with -0.275 (inactive).
In the case of `COC(=O)[C@H](Cc1ccccc1)NC(=O)Nc1ccc(S(N)(=O)=O)cc1`, the B-score is 0.0225 (inactive).
The result for `COP1(=O)C[C@@H](O)[C@@H](O)[C@@H](COCc2ccccc2)O1` (stereo partly specified) reads -0.427 (inactive); that for `COC(=O)C1(S(=O)(=O)C2(C(=O)OC)CCCC2)CCCC1`, -2.03 (active).
The result for `NC(=O)CC[C@@H]1NC(=O)[C@@H]2CCCN2C(=O)c2cc([N+](=O)[O-])cc(F)c2NCCC[C@@H](C(N)=O)NC1=O` reads -0.0519 (inactive).
As for `O=C(COc1ccccc1)NCc1ccc2c(c1)OCO2`, the B-score was -0.475 (inactive).
The result for `Cc1nnc(NC(=O)CCCOc2ccccc2)s1` reads -9.48 (active); that for `CCCOc1ccc(C2C(C(=O)c3ccc(C)o3)=C(O)C(=O)N2CCCn2ccnc2)cc1` (stereo unspecified), 0.735 (inactive); that for `CCN(CC)C(=O)CSc1ncnc2c1cnn2-c1ccccc1`, 3.2 (active).
Then `O=C(CCN1C(=O)c2ccccc2C1=O)NCCN1CCOCC1`, with -0.649 (inactive).
Then `CC1(OC(=O)CCc2ccccc2)C(=O)C=C2C=C(c3ccc(C#N)cc3)N(CCc3ccccn3)C=C2C1=O` (stereo unspecified), with -1.62 (inactive); and `COc1ccc(CN2CC[C@H]3C=CC[C@@H](C(=O)N4CCOCC4)[C@H]3C2=O)cc1OC`, with 0.696 (inactive).
As to `O=C1N[C@H](Cc2ccccc2)C(=O)N[C@H]1Cc1cn(S(=O)(=O)c2ccccc2)c2ccccc12`, the B-score is -1.21 (inactive).
Then `COC(=O)c1ccccc1NC(=O)c1ccccc1NS(C)(=O)=O`, with 0.686 (inactive); and `O=C(CCCN1C(=O)c2cccc3cccc(c23)C1=O)N1CCN(Cc2ccc3c(c2)OCO3)CC1`, with 3.8 (active); and `CNC(=O)c1[nH]cnc1C(=O)N[C@@H](CC(C)C)C(=O)OCc1ccccc1`, with -0.0072 (inactive).
Then `O=C(Nc1ccc2oc(-c3ccc4ccccc4c3)nc2c1)c1cccs1`, with -1.07 (inactive).
Then `CC(C)(C)Oc1ccccc1Nc1nc(NCCO)nc(N2CCCC2)n1`, with 1.65 (inactive).
Take `CCOC(=O)N1CCN(C(=O)c2ccc3c(c2)N(Cc2ccc(C)cc2)CCS3)CC1`: the B-score was 0.333 (inactive).
In the case of `CN1CCN(C(=O)C2=C[C@H](c3ccc4c(c3)OCO4)C[C@H](OCc3ccc(CO)cc3)O2)CC1`, the B-score was 0.0245 (inactive).
The result for `CCOC(=O)N1CCN(C(=O)c2ccc(S(=O)(=O)c3ccc(C)cc3)c(NC(C)=O)c2)CC1` reads -7.14 (active); that for `CCOC(=O)c1c(NC(=O)C(C)Sc2c[nH]c3ccccc23)sc2c1CCC2` (stereo unspecified), -0.485 (inactive); that for `Cc1ccc(NC(=O)CCN2CCc3ccccc3C2)cc1`, 2.16 (active).
Take `CCC1SC2=NCCN2C1(O)c1ccc(Cl)cc1` (stereo unspecified): the B-score is -5.92 (active).
Then `C#CCOCCOCCOCCNc1nc(N2CCN(C(=O)[C@H](C(C)C)n3cc(CCO)nn3)CC2)nc(N2CCN(C(=O)[C@H](C(C)C)n3cc(CCO)nn3)CC2)n1`, with -0.703 (inactive).
The result for `COc1ccc(F)cc1S(=O)(=O)Nc1ccc2c(c1)OCO2` reads -0.037 (inactive); that for `O=C(Cn1cnc2c(cnn2-c2ccccc2)c1=O)NCc1ccccc1`, -0.925 (inactive); that for `COC(C[C@@H]1O[C@@H]1C(=O)[C@H](C)OCc1ccccc1)OC`, -1.33 (inactive).
Consider `Cc1noc(C)c1CSCC(=O)Nc1nc2ccc(Oc3ccccc3)cc2s1`, for which the B-score was 3.18 (active).
The result for `NC(=O)C1=C[C@@H](c2csc3ccccc23)C[C@@H](OCc2ccc(CO)cc2)O1` reads 0.21 (inactive).
As for `O=C(NC(Nc1nc2ccc([N+](=O)[O-])cc2s1)(C(F)(F)F)C(F)(F)F)c1ccccc1`, the B-score was -6.22 (active).
Then `CCOc1cc(C(=O)N2CCc3cc(OC)c(OC)cc3C2)ccc1OC(F)F`, with 0.798 (inactive).
The result for `C#CCOCCOCCOCCNc1nc(N2CCN(C(=O)[C@H](CCC(=O)O)n3cc(C(N)CO)nn3)CC2)nc(N2CCN(C(=O)[C@H](CCCCN)n3cc(C(N)CC(C)C)nn3)CC2)n1` (stereo partly specified) reads -0.496 (inactive); that for `Cn1c(=O)cc(OCCCC(=O)N2CCN(Cc3ccc4c(c3)OCO4)CC2)c2ccccc21`, -0.011 (inactive); that for `Cc1cn(C)c(=O)n(C)c1=O`, -1.72 (inactive).
